From a collection of fitness landscapes (doi:10.1016/j.celrep.2020.107928)
In all, about 81,000 sequences were measured (“one-hybrid fitness for binding parS DNA”: median about -0.17, highest 2% from about 0.51 on). The list comes from a sample in which the highest values are over-represented; it also holds similar and randomly drawn sequences.

B1: Caulobacter ParB omega fusion; a variant is named by its letters at X, in order, B8GW30 (parent)
chain: MESVVVGEPGMSEGRRGLGRGLSALLGEVDAAPAQAPGEQLGGSREAPIEILQRNPDQPRRTFREEDLEDLSNSIREKGVLQPILVRPSPDTAGEYQIVAGERAWRAAQRAGLKTVPIMVRELDDLAVLEIGIIENVQRADLNVLEEALSYKVLMEKFERTQENIAQTIGKSXSHVANXMRLLXLPDEVQSYLVSGELTAXHARAIAAAADPVALAKQIIEGGLSVRETEALARKAPNLSAGKSKGGRPPRVKDTDTQALESDLSSVLGLDVSIDHRGSTGTLTITYATLEQLDDLCNRLTRGI

Variants of: B1
Assay: one-hybrid fitness for binding parS DNA (scaled: cognate 1, non-cognate 0); higher = stronger binding
Conditions: with parS DNA site
How it was run: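 On M9-minus-histidine containing 0.1 mM IPTG and 5 mM 3-AT, E. coli USO cells with a HIS3 reporter, site 19 bp from the promoter, grew 48 hours at 37°C to select Caulobacter ParB libraries randomised at four specificity codons. Plasmids from before and after were Illumina-sequenced, with three replicate libraries pooled and variants under 10 reads left out. Fitness is the log change in variant-to-wild-type read ratio, rescaled against cognate and non-cognate.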

Variant | one-hybrid fitness for binding parS DNA
PMRT | ≤ 0.2
CRCT | ≤ 0.2
TSLF | ≤ 0.2
MEYL | ≤ 0.2
QCLV | ≤ 0.2
EWYS | ≤ 0.2
RWSQ | ≤ 0.2
RWIG | 0.569
RWSR | ≤ 0.2
RWGM | ≤ 0.2
RWIF | ≤ 0.2
RWYG | 0.714
RWSG | 0.769
RWGF | ≤ 0.2
RWYF | ≤ 0.2
RWYM | ≤ 0.2
RWPG | 0.406
RWGG | 0.63
PNWL | ≤ 0.2
PCED | ≤ 0.2
HNST | ≤ 0.2
SHDR | ≤ 0.2
PGRS | ≤ 0.2
GDYR | ≤ 0.2
GWST | ≤ 0.2
QTYA | ≤ 0.2

Variant | one-hybrid fitness for binding parS DNA
NGRC | ≤ 0.2
RWWR | ≤ 0.2
RWWY | ≤ 0.2
RWDK | ≤ 0.2
RWQG | 0.741
RWCG | 0.688
RWQM | ≤ 0.2
RWWG | 0.641
RWCR | ≤ 0.2
RWQK | ≤ 0.2
RWCM | ≤ 0.2
RWDF | ≤ 0.2
RWDG | 0.616
QCIG | ≤ 0.2
ILHY | ≤ 0.2
PETC | ≤ 0.2
RDAC | ≤ 0.2
CSPC | ≤ 0.2
WCDG | ≤ 0.2
TEMT | ≤ 0.2
QRMV | ≤ 0.2
PGQN | ≤ 0.2
RFNK | 0.203
YQGC | ≤ 0.2
RRVC | 0.673
RRKC | 0.649

Variant | one-hybrid fitness for binding parS DNA
RRKQ | ≤ 0.2
RRKR | ≤ 0.2
PLTK | ≤ 0.2
INSY | ≤ 0.2
ENFG | ≤ 0.2
RTYR | ≤ 0.2
RTWN | 0.461
RTRD | ≤ 0.2
RTRT | 0.747
RTYT | 0.952
RTWH | 0.254
RTQT | 0.925
RTQQ | ≤ 0.2
RTYK | ≤ 0.2
RTWT | 0.916
RTRK | ≤ 0.2
RTQM | 0.352
RGTV | ≤ 0.2
KKRF | ≤ 0.2
SRPQ | ≤ 0.2
ITEL | ≤ 0.2
RTGT | 0.912
RTSK | ≤ 0.2
RTGP | ≤ 0.2
RTGR | ≤ 0.2
RTSF | 0.246

Variant | one-hybrid fitness for binding parS DNA
RTST | 0.91
TRWL | ≤ 0.2
HSDW | ≤ 0.2
HVPD | ≤ 0.2
GQVR | ≤ 0.2
FGAG | ≤ 0.2
NLVS | ≤ 0.2
RHVT | 0.637
RHVK | ≤ 0.2
RHKT | 0.745
RHVM | ≤ 0.2
RHKK | ≤ 0.2
RHKF | 0.255
TMRL | ≤ 0.2
CWHG | 0.244
MPLG | ≤ 0.2
YPFR | ≤ 0.2
RTKR | ≤ 0.2
RTVG | 0.979
RTKG | 0.872
RTVH | ≤ 0.2
RTVD | ≤ 0.2
RTKN | 0.441
KCHG | ≤ 0.2
GQFL | ≤ 0.2
PQKC | ≤ 0.2

Variant | one-hybrid fitness for binding parS DNA
NWQS | ≤ 0.2
RRAS | 0.652
RRFS | 0.743
RRAN | 0.583
RRAD | ≤ 0.2
RRFN | 0.314
RRAH | ≤ 0.2
RRFH | ≤ 0.2
RRFP | ≤ 0.2
RCAN | 0.477
MEPC | ≤ 0.2
GRGV | ≤ 0.2
MVCR | ≤ 0.2
PWNF | ≤ 0.2
ATEL | ≤ 0.2
REGS | ≤ 0.2
FMKF | ≤ 0.2
IDST | ≤ 0.2
HFES | ≤ 0.2
QITI | ≤ 0.2
LTWC | ≤ 0.2
ADCT | ≤ 0.2
ENNV | ≤ 0.2
DYSL | ≤ 0.2
RPCY | ≤ 0.2
RCCY | 0.526

Variant | one-hybrid fitness for binding parS DNA
RSCY | 0.47
RMCY | 0.509
WWVS | ≤ 0.2
TIHD | ≤ 0.2
VITG | ≤ 0.2
YPSN | ≤ 0.2
RLIG | 0.934
RLIK | ≤ 0.2
RLIY | 0.437
RLPP | ≤ 0.2
RLPH | ≤ 0.2
RLPG | 0.755
NLNR | ≤ 0.2
YYRR | ≤ 0.2
VLMH | ≤ 0.2
LVRM | ≤ 0.2
KHKS | ≤ 0.2
DGAP | ≤ 0.2
RWTQ | ≤ 0.2
RWTD | ≤ 0.2
RWTG | 0.824
RWTP | ≤ 0.2
RWTS | 0.956
RWTN | 0.338
RWTH | ≤ 0.2
RWTR | ≤ 0.2

Variant | one-hybrid fitness for binding parS DNA
RWTF | ≤ 0.2
RWTC | 0.79
RWTT | 0.705
RWTY | 0.37
SCKV | ≤ 0.2
RMTE | ≤ 0.2
EKPG | ≤ 0.2
PAYN | ≤ 0.2
HTMF | ≤ 0.2
AKDP | ≤ 0.2
FKSC | ≤ 0.2
TTMG | ≤ 0.2
PSRP | ≤ 0.2
QMFV | ≤ 0.2
YLKH | 0.358
HKTR | ≤ 0.2
KKHM | ≤ 0.2
RGHA | 0.238
RAHA | 0.613
RLHA | 0.592
RWHA | 0.378
DLHA | ≤ 0.2
RPHA | ≤ 0.2
NAHA | ≤ 0.2
RNHA | 0.438
RDHA | ≤ 0.2

Variant | one-hybrid fitness for binding parS DNA
RSHA | 0.592
RCHA | 0.626
LRPS | ≤ 0.2
RCFW | 0.256
MCTC | ≤ 0.2
CVPM | ≤ 0.2
SGES | ≤ 0.2
ADNQ | ≤ 0.2
SFPL | ≤ 0.2
TQVG | ≤ 0.2
TFSM | ≤ 0.2
PVIS | ≤ 0.2
RMHA | 0.603
DTHA | ≤ 0.2
AFHA | ≤ 0.2
RHHA | 0.526
PFHA | ≤ 0.2
DMHA | ≤ 0.2
NTHA | ≤ 0.2
RFHA | 0.53
RTHA | 0.61
